PubChem BioAssay AID652154 (Broad Institute, 2013)
Out of some 360,000 compounds screened, about 4,200 (1.2%) were called active. For the sample, actives were picked, then their nearest neighbours and some compounds at random. Values without a mark were called inactive.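 The calls were made as follows: active = mean replicate inhibition at least 60% with every replicate also reaching 60%; inconclusive = only one of the two criteria is met; inactive = mean below 60% and not all replicates reaching 60%.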

assay: inhibitors of PAX8-driven TPO luciferase reporter, primary screen, RMG-I cells, single concentration (AID 652154); settings: SteadyGlo, 24 h, at 12.6 µM, active compounds read high;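 also: luciferase light reporting Pax8 driven TPO promoter activity; plate controls were median of neutral control wells for no effect and mitoxantrone controls for full effect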

First: C[C@H]1CN([C@@H](C)CO)C(=O)c2cccc(NS(=O)(=O)c3cn(C)cn3)c2O[C@@H]1CN(C)C(=O)Nc1ccc(F)cc1
Second: C[C@@H]1CCCCO[C@H](CN(C)S(=O)(=O)c2cn(C)cn2)[C@@H](C)CN([C@@H](C)CO)C(=O)c2cc(NC(=O)c3ccncc3)ccc2O1
The inhibition of the first is lower: -9.83% for the first, -1.88% for the second.

First: O=C(Nc1ccccc1)N[C@@H]1CC[C@H](CCNS(=O)(=O)c2ccccc2F)O[C@@H]1CO
Second: O=C(Nc1cccc(F)c1)N[C@@H]1CC[C@@H](CCn2cc(Cc3ccccc3)nn2)O[C@@H]1CO
The inhibition of the first is lower: -8.59% for the first, 3.01% for the second.

First: C/C(CC1CC(C)(C)OC1=O)=N/Nc1nc(-c2ccccc2)cs1 (stereo not given)
Second: Cc1ccc(-c2csc(NC(=O)C3=COCCO3)n2)cc1C
The inhibition of the first is higher: 19.2% for the first, -109% for the second.

Compared with `CC(=O)N1[C@H](CO)[C@H](c2ccc(-c3ccccc3)cc2)[C@H]1CNC(=O)C1CC1`, `CN(C)C(=O)c1cccc(-c2ccc([C@H]3[C@@H](CO)N4C(=O)CN(C(=O)C5CC5)C[C@@H]34)cc2)c1` is lower in inhibition: -4.5% for the first, -11.3% for the second.

Going from `CN(C)C(=O)c1cccc(-c2cnc3c(NC=O)cc(-c4ccc(F)cc4)cn23)c1` to `CC(=O)c1cccc(-c2cnc3c(NC=O)cc(-c4cccc(C(=O)N(C)C)c4)cn23)c1`, the inhibition falls from 33.9% to 12.7%.

Compared with `COc1ccc(NC(=O)Nc2ccc3c(c2)C(=O)N([C@H](C)CO)C[C@H](C)[C@H](CN(C)S(=O)(=O)c2ccc(Cl)cc2)OCCCC[C@H](C)O3)cc1`, `COc1ccc(S(=O)(=O)Nc2ccc3c(c2)C(=O)N([C@H](C)CO)C[C@H](C)[C@H](CN(C)S(=O)(=O)c2ccc(Cl)cc2)O3)cc1` is lower in inhibition: 26.6% for the first, -6.19% for the second.

Compared with `O=C(C[C@@H]1C[C@@H]2c3cc(NS(=O)(=O)c4ccccc4)ccc3O[C@@H]2[C@@H](CO)O1)NC1CCCCC1`, `O=C(C[C@@H]1C[C@@H]2c3cc(NC(=O)NC4CCCC4)ccc3O[C@@H]2[C@H](CO)O1)NCC(F)(F)F` is lower in inhibition: 15.4% for the first, -19.4% for the second.

Going from `CCOC(=O)c1c(C)[nH]c(C(=O)OCC(=O)c2ccc(OC)cc2OC)c1C` to `CCOC(=O)c1c(C)[nH]c(C)c1S(=O)(=O)NCCCc1ccco1`, the inhibition rises from -7.09% to -4.09%.

Compared with `COCC(=O)Nc1ccc2c(c1)C(=O)N(C)C[C@@H](OC)[C@@H](C)CN(C(=O)c1ccccc1)[C@@H](C)CO2`, `CO[C@@H]1CN(C)C(=O)c2ccc(NC(=O)C3CCC3)cc2OC[C@H](C)N(C(=O)CN(C)C)C[C@H]1C` is lower in inhibition: -10.2% for the first, -10.4% for the second.

Going from `CC(=O)N1[C@@H](CO)[C@@H]2c3ccccc3N(S(=O)(=O)c3ccccc3)C[C@@H]21` to `O=C(CC1CC1)N1[C@@H]2CN(S(=O)(=O)c3ccccc3F)c3ccccc3[C@@H]2[C@@H]1CO`, the inhibition falls from 7.26% to -3.48%.

Compared with `O=C(C(=O)N1CCC(CNC(=O)c2cccnc2Cl)CC1)c1cccs1`, `CC(C)c1cc(C(=O)NC2CCCCCC2)c2ccccc2n1` is higher in inhibition: -11.9% for the first, -9.13% for the second.

Compared with `CC(/C=N/NC(=O)c1cc(-c2ccc3ccccc3c2)n[nH]1)=C\c1ccco1`, `Cc1ccc(-c2cc(C(=O)N/N=C/C=C/c3ccccc3)n[nH]2)o1` is higher in inhibition: -6.24% for the first, 47.7% for the second.

Going from `Cc1cc(C(=O)NCCc2ccc(Cl)cc2)c(C)o1` to `Cc1cccc(N(Cc2ccccc2)C(=O)c2ccccc2F)c1`, the inhibition rises from -114% to 3.65%.

Going from `O=C(N/N=C\c1cccc(Br)c1)c1ccccc1-n1cccc1` to `O=C(NC(Cc1c[nH]c2ccccc12)C(=O)N/N=C/c1ccc(Br)cc1)c1cccs1` (stereo not given), the inhibition falls from 24.9% to -2.62%.

Going from `C[C@H](CO)N1C[C@H](C)[C@H](CN(C)C(=O)Nc2ccc3c(c2)OCO3)Oc2ccc(NS(=O)(=O)c3ccc(Cl)cc3)cc2CC1=O` to `Cc1noc(C)c1NC(=O)N(C)C[C@H]1Oc2ccc(NC(=O)C3CCCCC3)cc2CC(=O)N([C@@H](C)CO)C[C@H]1C`, the inhibition rises from -20.9% to -10.9%.

First: CN1[C@@H]2CN(C(=O)c3ccc(F)cc3)c3ccccc3[C@@H]2[C@@H]1CO
Second: O=C(c1ccccc1)N1C[C@@H]2[C@H](c3ccccc31)[C@@H](CO)N2Cc1cc(F)ccc1F
The inhibition of the first is lower: -1.94% for the first, 28% for the second.

Compared with `O=C(Nc1cc(F)ccc1F)N[C@H]1CC[C@@H](CCn2cc(C3CCCC3)nn2)O[C@@H]1CO`, `COc1ccc(NC(=O)N[C@H]2CC[C@H](CCn3cc(-c4ccccc4F)nn3)O[C@H]2CO)cc1` is lower in inhibition: 5.81% for the first, -4.51% for the second.

Compared with `COc1cccc(CNC(=O)C[C@H]2CC[C@@H](NC(=O)C3CCC3)[C@@H](CO)O2)c1`, `O=C(Cc1ccccc1)N1C[C@@H]2[C@H](c3ccccc31)[C@@H](CO)N2C(=O)C1CC1` is higher in inhibition: -6.76% for the first, 6.8% for the second.

Compared with `Cc1ccc(S(=O)(=O)N(C)C[C@H]2OCCCC[C@H](C)Oc3ccc(N(C)C)cc3C(=O)N([C@H](C)CO)C[C@@H]2C)cc1`, `CC(C)NC(=O)Nc1ccc2c(c1)C(=O)N([C@H](C)CO)C[C@H](C)[C@H](CN(C)Cc1ccc(C(=O)O)cc1)OCCCC[C@@H](C)O2` is lower in inhibition: 32% for the first, 2.34% for the second.

Going from `CNC[C@H]1OCCCC[C@@H](C)Oc2ccc(NC(=O)c3ccncc3)cc2C(=O)N([C@H](C)CO)C[C@H]1C` to `C[C@@H]1CN([C@@H](C)CO)C(=O)c2cc(NC(=O)CCN3CCOCC3)ccc2O[C@H]1CN(C)C(=O)NC1CCCCC1`, the inhibition falls from -8.2% to -13.4%.

Compared with `O=S(=O)(NC1CCCCC1N1CCCCC1)c1ccc(Cl)cc1` (stereo not given), `COc1ccc(N2CCN(C3CCCCC3NS(=O)(=O)c3ccccc3)CC2)cc1` (stereo not given) is higher in inhibition: 7.52% for the first, 19.3% for the second.

First: C[C@@H]1CN([C@@H](C)CO)C(=O)c2cc(-c3cncnc3)cnc2O[C@H]1CN(C)Cc1cncnc1
Second: CC(C)C#Cc1ccc2c(c1)O[C@@H](CN(C)Cc1ccncc1)[C@@H](C)CN([C@@H](C)CO)S2(=O)=O
The inhibition of the first is higher: -3.91% for the first, -12.5% for the second.

First: CCCCC(O)(CCCC)C(=O)NN(C(=O)CCl)c1ccccc1
Second: O=C(CC(=O)N/N=C\c1ccc(F)cc1)NCCc1ccccc1
The inhibition of the first is lower: -1.33% for the first, 16.1% for the second.

Going from `CN1c2ccc(-c3cccc(F)c3)cc2[C@@H]2[C@@H](CCN2C(=O)Nc2ccccc2F)[C@@H]1CO` to `COc1ccc(-c2ccc([C@@H]3[C@@H](CO)N4C(=O)CN(Cc5ccccc5)C[C@@H]34)cc2)cc1`, the inhibition falls from 39.3% to -17%.

Compared with `Cc1ccccc1OS(=O)(=O)c1cccc([N+](=O)[O-])c1`, `O=C(NCc1ccncc1)c1ccc(NS(=O)(=O)c2cccc([N+](=O)[O-])c2)cc1` is higher in inhibition: -23.3% for the first, -1.39% for the second.

Compared with `CO[C@H]1CN(C)C(=O)c2ccc(NS(=O)(=O)c3cn(C)cn3)cc2OC[C@@H](C)N(CC2CC2)C[C@H]1C`, `CC(C)C(C)NC(=O)COc1nc2ccccc2nc1N(C)C1CCCCC1` (stereo not given) is higher in inhibition: -11.1% for the first, 0.996% for the second.

First: CC(=O)c1ccc(S(=O)(=O)N2CCC(Oc3ccc(-n4cnnn4)cc3)CC2)cc1
Second: CC(=O)c1ccc(S(=O)(=O)N2CCC3(CC2)OCCO3)cc1
The inhibition of the first is lower: -37.6% for the first, -17.6% for the second.

Going from `COc1ccc([Si](C)(C)[C@@H]2[C@@H](CCO)O[C@]3(C(=O)N(Cc4cccc(N5CCCCC5=O)c4)c4ccccc43)[C@H]2C)cc1` to `O=C(C1=C[C@@H](c2ccccc2)C[C@@H](OCCCCO)O1)N1CCN(Cc2ccccc2)CC1`, the inhibition falls from 3.33% to 2.95%.

Compared with `COc1cc(C(=O)CCc2ccc3c(c2)OCO3)cc(OC)c1OC`, `COc1cc(C2CC(=O)Oc3cc(OC)c(OC)c(OC)c32)cc(OC)c1OC` (stereo not given) is higher in inhibition: -6.52% for the first, -2.9% for the second.

In the case of `Cc1ccccc1S(=O)(=O)N1[C@@H]2CNC[C@H]1C2c1ccc(-c2cccnc2)cc1` (stereo not given in full), the inhibition is reported as 19.3%.

For `Cc1ccc(-c2csc(NC3OC(=O)c4ccccc43)n2)cc1` (stereo not given), the inhibition was 92.3% (active).
In the case of `CN(C)CCNC(=O)c1cccc(-c2cnc3c(NC=O)cc(-c4cccc(C(F)(F)F)c4)cn23)c1`, the inhibition is reported as 109% (active).
In the case of `CCOC(=O)c1c(C)[nH]c2c1-c1ccccc1C(=O)C2=O`, the inhibition is reported as 107% (active).
With `Cc1cc(C(=O)N/N=C\C(Br)=C\c2ccccc2)c(C)o1` the inhibition was 63% (active).
With `CC(C)c1cc(C(=O)N/N=C/C(Br)=C/c2ccccc2)n[nH]1` the inhibition was 74.5% (active).
With `CC[n+]1cc(C)ccc1/C=C/c1ccc(N(C)C)cc1` the inhibition was 86.7% (active).
In the case of `Oc1c(Cl)cc(Cl)c(Cl)c1Cc1c(O)c(Cl)cc(Cl)c1Cl`, the inhibition is reported as 107% (active).
With `O=S(=O)(NC1CCCCC1N1CCN(c2ccccc2F)CC1)c1ccccc1` (stereo not given) the inhibition was 101% (active).
For `CCCC(O)(CCC)C(=O)NN(C(=O)CCl)c1cccc(C)c1`, the inhibition was 76.1% (active).
In the case of `CCCCCCCCn1c2c(c(=N)c3c1CCC3)CCCC2`, the inhibition is reported as 96.6% (active).
For `N/C(=N\OS(=O)(=O)c1cccc([N+](=O)[O-])c1)c1ccncc1`, the inhibition was 134% (active).
With `O=C(Cc1c[nH]c2ccccc12)N/N=C/c1cccc(F)c1` the inhibition was 73.6% (active).
For `CC(=O)c1ccc(S(=O)(=O)N2CCN(C(=O)/C=C/c3ccc4ccccc4n3)CC2)cc1`, the inhibition was 79.4% (active).
In the case of `COc1ccc([Si](C)(C)[C@@H]2[C@@H](CCO)O[C@]3(C(=O)N(Cc4ccccc4)c4ccc(N5CCC5=O)cc43)[C@H]2C)cc1`, the inhibition is reported as 101% (active).
In the case of `COc1cc(C2c3cc4c(cc3C(O)C3COC(=O)C23)OCO4)cc(OC)c1OC` (stereo not given), the inhibition is reported as 77.3% (active).
With `CN(c1ccc2nc3ccccc3c(=O)n2n1)C1CCCCC1` the inhibition was 86% (active).
